Compound activity from PubChem BioAssay.
p53ts 39C tox – kills p53ts cells at the nonpermissive temperature. H1299-p53A138V viability at 39C, ATP luminescence, 24 h. Potency, µM (series often up to 46.1 µM), most hits filed as cytotoxic. actives 1.5% (n = 130,000); further: nearly all actives have a fitted effect of over 55% in size
IkB signaling – suppresses IkB signaling in ABC-DLBCL reporter cells | actives 0.04% (n = 110,000) | AID 445 | ABC-DLBCL IkBa-CBG/CBR dual luciferase ratio, 4 h; response scale: scaled: untreated 0%, proteasome inhibitor 100% | Potency, µM (doses to about 57.1 µM); active means well fitted curve in the direction sought with a large enough effect in the signal ratio, not every such curve was filed as active; inconclusive means small, poorly fitted or top-dose-only effect, or a change in a side signal; the % refers to the signal ratio;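 further: the direction sought is a rising ratio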
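In this assay, an IκBα–CBG68 fusion accumulates when IKK-driven degradation is blocked; native CBR normalizes for cell number. OCI-Ly3 cells were treated 4 h with compound and doxycycline, then green and red light read after Chroma-Glo addition.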
p53ts 32C tox – cytotoxicity in p53ts cells at permissive temperature | H1299-p53A138V at 32C, ATP luminescence viability, 24 h | Potency, µM (titrated, usually from 46.1 µM), actives largely listed as cytotoxic | actives 0.93% (n = 130,000); further: nearly all actives have a fitted effect of over 55% in size
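Cells: H1299 p53ts (A138V), 600/well, pre-incubated 16–30 h at 37C. Cpd up to 46 uM, 24 h, 32C. Readout: ATPlite luminescence, 20 min RT. Normalization: DMSO vs tamoxifen 100 uM. AC50 by Hill equation.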
Imprint erasure – inducers of genomic imprint erasure in mouse ES cells. mouse ES Peg3-LacZ reporter, beta-gal luminescence, 40 h. Potency, µM (series often up to 60.7 µM), actives largely listed as activators. actives 0.02% (n = 110,000)
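Imprint erasure is scored as LacZ activity from the silenced maternal Peg3 allele in feeder-free female ES cells cultured 40 h with LIF. Luminescence is normalized to in-plate negative controls and fitted to the Hill equation.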
FLuc inh – blocks Photinus pyralis firefly luciferase activity | P08659 | purified firefly luciferase, luminescence, 8 min | Potency, µM (titrated, usually from 57.1 µM), usual class: inhibitors | actives 2.2% (n = 72,000); further: nearly all actives have a fitted effect of over 40% in size
Target sequence (P08659 whole entry, looked up): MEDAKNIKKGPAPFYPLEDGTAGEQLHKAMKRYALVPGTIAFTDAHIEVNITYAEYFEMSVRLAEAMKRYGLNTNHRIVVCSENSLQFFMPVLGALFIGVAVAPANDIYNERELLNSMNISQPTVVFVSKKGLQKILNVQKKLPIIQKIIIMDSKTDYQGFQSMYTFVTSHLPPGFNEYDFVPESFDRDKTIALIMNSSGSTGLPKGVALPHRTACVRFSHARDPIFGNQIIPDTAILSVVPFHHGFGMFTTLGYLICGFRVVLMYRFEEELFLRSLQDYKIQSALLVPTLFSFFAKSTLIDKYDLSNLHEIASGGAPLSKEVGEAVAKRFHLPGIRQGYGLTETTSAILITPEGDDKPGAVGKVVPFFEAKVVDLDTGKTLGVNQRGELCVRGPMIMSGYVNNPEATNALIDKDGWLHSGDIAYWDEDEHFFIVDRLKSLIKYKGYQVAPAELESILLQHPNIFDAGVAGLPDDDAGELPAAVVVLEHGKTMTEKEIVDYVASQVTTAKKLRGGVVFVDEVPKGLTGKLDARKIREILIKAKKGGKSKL
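Substrate buffer containing 10 uM ATP (pH 7.2 imidazole, Mg2+, KCl, detergent, BSA) is dispensed, compound pinned in, then luciferase/luciferin detector mix added. After 8 min at ambient temperature, light output is measured.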
Each line names hits and unclear results; the compound was inactive in the other large screens. Sampled rows, rich in hits. Any-hit rate of the full collection: about 2.4%. Unless noted, the call rests on the fitted dose curve; in most records, active means well fitted curve in the direction sought with a large enough effect; inconclusive means small, poorly fitted or top-dose-only effect, or another doubt; inactive means no such curve, though single readings can be large; an effect the other way counts as inactive or inconclusive.

COc1cccc2sc(N3CCN(c4nc5ccccc5s4)CC3)nc12	none
CN(C)c1ccc(/C=N/n2ncc3ccccc32)cc1	p53ts 39C tox 16µM, IkB signaling inconclusive, p53ts 32C tox 13µM, FLuc inh 4µM
Cc1cc(C2=NNC(=NC3CC3)SC2)c(C)n1Cc1ccco1	p53ts 39C tox 13µM (no result: IkB signaling, p53ts 32C tox, Imprint erasure, FLuc inh)
N=C1S/C(=C\c2ccc(-c3cccc(Cl)c3)o2)C(=O)N1c1nccs1	none (no result: IkB signaling, p53ts 32C tox, Imprint erasure, FLuc inh)
CCCCc1c(O)c2ccccc2[nH]c1=O	none
COc1ccc(-c2[nH]c(-c3ccccc3)nc2SCC(=O)Nc2ccc3c(c2)OCO3)cc1	p53ts 39C tox inconclusive, IkB signaling inconclusive, p53ts 32C tox inconclusive (no result: FLuc inh)
Cc1cc(C2=NNC(=NC3CC3)SC2)c(C)n1-c1ccccc1	p53ts 39C tox 10µM (no result: IkB signaling, p53ts 32C tox, Imprint erasure, FLuc inh)
COc1cc(-c2nc3ccc(C)cn3c2Nc2ccc(Cl)cc2)ccc1O	p53ts 39C tox 16µM, IkB signaling inconclusive (no result: FLuc inh)
COc1ccc2nc(N3CCCCC3)c(C#N)cc2c1	p53ts 32C tox inconclusive, FLuc inh 25µM
Cc1ccc(C)c(CSc2nnc3[nH]c(=O)cc(C)n23)c1	IkB signaling inconclusive (no result: FLuc inh)
CCCn1c2ccccc2c2cnn(CC(=O)NCCCN(Cc3ccccc3)C(C)C)c(=O)c21	none (no result: p53ts 39C tox, IkB signaling, Imprint erasure, FLuc inh)
COc1ccc(-c2nnc(-c3cccs3)o2)cc1OC	p53ts 39C tox inconclusive, IkB signaling inconclusive, p53ts 32C tox inconclusive, FLuc inh 13µM
Cc1ccc(NC(=O)c2ccc(NC(=O)N3CCSc4ncccc43)cc2)c(C)c1	none (no result: FLuc inh)
CC(=O)Nc1ccc(NC(=O)CCc2c(C)nc3c(c(C)nn3-c3ccccc3)c2C)cc1	none (no result: FLuc inh)
Cc1ccc(N=Nc2c(O)c3ccccc3[nH]c2=O)c(S(=O)(=O)N(C)C)c1	FLuc inh 3.2µM
COc1ccc(C(=O)Nc2ccc(-c3nc4cc(C)ccc4o3)c(O)c2)cc1	IkB signaling inconclusive (no result: FLuc inh)
c1csc(-c2nnc(-c3ccc(N4CCOCC4)cc3)o2)c1	p53ts 39C tox 13µM, p53ts 32C tox 13µM, FLuc inh 3.2µM
Cn1c(=O)n(C)c2cc(N3CCOCC3)c(NS(=O)(=O)c3ccc(Br)cc3)cc21	none (no result: FLuc inh)
Cc1cc(NC(c2cccnc2)c2c(C)[nH]c3ccccc23)no1 (stereo not given)	none
O=C(COC(=O)c1cccnc1)c1ccc(Cl)cc1	FLuc inh 16µM
Cc1nn(-c2ccccc2)c2nc(C3CC3)cc(C(=O)Nc3cccc(F)c3)c12	IkB signaling inconclusive (no result: FLuc inh)
CCN(CCCNC(=O)c1cc2cc3ccc(OC)cc3nc2s1)c1cccc(C)c1	p53ts 39C tox 13µM, IkB signaling inconclusive, p53ts 32C tox inconclusive (no result: FLuc inh)
COc1ccc(-c2nc3ccccc3s2)cc1NC(=O)COc1cccc(C)c1	p53ts 39C tox 10µM (no result: FLuc inh)
Nc1c(C(=O)Nc2ccc3c(c2)OCCO3)nnn1CCc1ccccc1	FLuc inh 16µM
O=C(Nc1ccc(C(F)(F)F)cc1)c1cc(S(=O)(=O)NC2CCCCC2)ccc1F	p53ts 39C tox 10µM, IkB signaling inconclusive (no result: FLuc inh)
CC(=O)Nc1ccc(NC(=O)CCc2c(C)nc3c(c(C)nn3-c3ccc(C)cc3)c2C)cc1	p53ts 39C tox 7.94µM, IkB signaling inconclusive (no result: FLuc inh)
COc1cc(OC)cc(-c2nc3cc(C)ccc3o2)c1	p53ts 39C tox inconclusive, p53ts 32C tox inconclusive, FLuc inh 15.8µM
Cc1ccccc1NC(=O)CN1C(=O)CCn2nc(-c3cccn3C)cc21	none (no result: FLuc inh)
CCOc1cccc(NC(=O)CSc2ncc(-c3ccccc3)[nH]2)c1	IkB signaling inconclusive (no result: FLuc inh)
Cc1cc(-c2cccs2)n[nH]1	none
COCc1cc(C)nc2sc(C(=O)Nc3nccs3)c(N)c12	none
C[C@@]12C[C@H](O)C3[C@H](CCC4=CC(=O)CC[C@]43C)[C@H]1CC[C@@H]2c1csc(-c2ccccc2)n1 (stereo not given in full)	none (no result: p53ts 39C tox, IkB signaling, p53ts 32C tox, FLuc inh)
Cc1ccccc1OC(=O)CSc1nnc(-c2ccc3c(c2)OCO3)o1	none (no result: FLuc inh)
COc1ccccc1N1C(=O)N(C(C)=O)C2C1Nc1ccccc1N2C (stereo not given)	p53ts 39C tox inconclusive, p53ts 32C tox inconclusive
CCN(CC)CCNC(=O)Nc1ccc2c(c1)N(Cc1ccccc1)C(=O)c1ccccc1S2	p53ts 39C tox 20µM (no result: FLuc inh)
O=C(Nc1ccc2c(c1)nc1n2CCSC1)c1ccccc1	p53ts 39C tox 6.3µM, IkB signaling inconclusive, p53ts 32C tox 3.2µM, FLuc inh 10µM
O=C(Nc1cnn(C23CC4CC(CC(C4)C2)C3)c1)c1cnn2cccnc12	p53ts 39C tox inconclusive, p53ts 32C tox inconclusive, FLuc inh 2.5µM
